# Screen size: about 290,000 compounds; about 27,000 (9.3%) were called active. Cut-off read from the data, not from the text of the source: active = inhibition mostly above about 28% (no sharp cut-off); inactive = mostly below about 43%. The list comes from a sample in which actives are over-represented; it also holds similar structures and randomly drawn compounds.
# Assay: A qHTS for Small Molecule Inhibitors of Shiga Toxin; note: 0% is about no effect
# Settings: Vero cells, Shiga toxin protein synthesis inhibition reporter; at 38.7 µM, hits give high values
row,Structure (SMILES),inhibition
1,Cc1ccc(S(=O)(=O)N(C)CC(=O)OCC(=O)Nc2ccccc2)cc1,10.4% (inactive)
2,COc1ccc(N2CCN(S(=O)(=O)c3ccc4c(c3)N(C(C)=O)CCO4)CC2)cc1,-9.48% (inactive)
3,O=C(O)CN1c2cccc3cccc(c23)S1(=O)=O,-1.09% (inactive)
4,CN(CC(=O)NCc1ccncc1)S(=O)(=O)c1ccc(Br)cc1,9.73% (inactive)
5,Cn1cc([N+](=O)[O-])c(C(=O)Nc2ccc3c(c2)OCCO3)n1,53.6% (active)
6,Cc1cccc(-n2c(O)c(C=NC34CN5CN(CN(C5)C3)C4)c(=O)[nH]c2=O)c1,19.9% (inactive)
7,CC1=CCC2C(=O)N(c3cccc(C(=O)NC(C)c4ccccc4)c3)C(=O)C2C1 (stereo unspecified),-6.84% (inactive)
8,O=C(c1cccs1)N(C(=O)c1cccs1)c1ccccn1,39.7% (inactive)
9,NC(=O)Cn1cc(/C=N\NS(=O)(=O)c2ccccc2)c2ccccc21,-5.18% (inactive)
10,Cc1ccc(C(=O)Nc2nnc(C3=COCCO3)o2)cc1C,12.4% (inactive)
11,COCc1ccc(CN2CCC(Oc3ccc(C(=O)NCc4ccccn4)cc3)CC2)o1,-9.34% (inactive)
12,COCCCNC(=O)[C@H]1N2C(=O)c3ccccc3C2SC1(C)C (stereo partly specified),-3.4% (inactive)
13,CC(C)Nc1ccc(-n2nc3ccccc3[n+]2[O-])cc1,38.2% (active)
14,O=[N+]([O-])c1ccc(N2CCN(c3ccc(F)cc3)CC2)cn1,20.3% (inactive)
15,O=C(Nc1cccc2ccccc12)N1CCN(Cc2ccc3c(c2)OCO3)CC1,-3.81% (inactive)
16,O=C(Nc1ccc([N+](=O)[O-])cc1)C1(c2ccccc2)CCOCC1,-4.2% (inactive)
17,COc1ccc(N(C(=O)CNC(=O)c2ccco2)C(C(=O)NCC2CCCO2)c2ccccc2)cc1Cl (stereo unspecified),15.8% (inactive)
18,COc1ccccc1-c1sc2ccccc2c1-c1ccc(C(C)=O)cc1,24.8% (active)
19,O=C(Nc1ccccc1)Nc1nc2ccccc2s1,106% (active)
20,O=c1c2c(nc3nc[nH]n13)CCC2,11.8% (inactive)
21,Cn1c(CO)cnc1SCc1ccccc1,65.8% (active)
22,N#Cc1c(Cl)nc(-c2cccnc2)nc1-c1ccccc1,-3.23% (inactive)
23,S=C(NCCc1ccccc1)NCc1ccccc1Cl,18.4% (inactive)
24,C/C(=N\Nc1nc(Nc2ccccc2)nc(N2CCOCC2)n1)c1cccs1,-5.79% (inactive)

row,Structure (SMILES),inhibition
1,COc1ccc(S(=O)(=O)Nc2ccc3c(c2)OCO3)cc1Cl,-1.27% (active)
2,COc1cc(C(=O)NC(=S)NCc2ccco2)cc(OC)c1OC,-9.57% (inactive)
3,COc1cc(S(=O)(=O)Nc2ncn[nH]2)ccc1Cl,-3.71% (inactive)
4,COc1cccc(-c2nc(CS(=O)CC(=O)NCc3ccc(F)cc3)c(C)o2)c1 (stereo unspecified),-9.69% (inactive)
5,Cc1ccc(NC(=S)Nc2ccc(F)cc2)cc1,27.7% (inactive)
6,CC(C)=NN1C(=O)c2ccccc2NC1(C)C,91.4% (active)
7,COc1cc(NC(=O)C2CC(c3ccccc3O)=NO2)c(OC)cc1Cl (stereo unspecified),-12.3% (inactive)
8,S=C(NCc1cccnc1)Nc1ccc(Cl)cc1Cl,23.4% (inactive)
9,Cc1ccc(-n2ncc3c2CCCC3NC(=O)c2cnccn2)cc1C (stereo unspecified),5.12% (inactive)
10,Cc1ccc(S(=O)(=O)N2CCN(C(=O)CSc3cc(C)ccc3C)CC2)c(C)c1,-13% (inactive)
11,Cc1cc(OCC(=O)NCC(O)c2ccccc2)c2c(C)c(C)c(=O)oc2c1 (stereo unspecified),0.938% (inactive)
12,COc1ccc(-c2c(-c3ccc(OC)cc3O)nc(C)nc2C(F)(F)F)cc1,2.92% (inactive)
13,COc1ccc(OCc2cc(C(=O)NCC3(C)COC3)no2)c(Cl)c1,75.4% (active)
14,Cn1c(SCC(=O)c2cccs2)nnc1-c1ccco1,58.7% (active)
15,CCC(CC)c1nnc(NC(=O)/C=C/c2ccco2)s1,20% (inactive)
16,CC(=O)c1ccc(NC(=O)c2ccc3c(Cl)c4c(nc3c2)CCCC4)cc1,-8.45% (inactive)
17,COc1cccc(OC)c1C(=O)Nc1c(C(=O)N2CCN(c3ccccn3)CC2)oc2ccccc12,3.52% (inactive)
18,COc1ccc(C)cc1S(=O)(=O)N1CCN(S(=O)(=O)c2cc(C(=O)O)ccc2C)CC1,-1.74% (inactive)
19,Cc1nn(Cc2ccc(Cl)cc2)c(Cl)c1/C=N/NC(=O)CNc1ccccc1F,-6.45% (inactive)
20,CC(=O)NCCC(=O)Nc1nc(-c2ccc3c(c2)OCCO3)cs1,50% (active)
21,Cc1cnc(C)c(N2CCN(C(=O)C3CCC(=O)N(CCc4cccc(F)c4)C3)CC2)n1 (stereo unspecified),0.443% (inactive)
22,O=C(Nc1ccccc1)c1ccco1,19.7% (inactive)
23,O=C(O)c1cc(S(=O)(=O)NC2CCCc3ccccc32)ccc1O (stereo unspecified),16.7% (inactive)
24,CC1CCCCN1C(=S)NCc1ccccc1 (stereo unspecified),-6.29% (inactive)

row,Structure (SMILES),inhibition
1,COc1ccc(CCCc2nnc(SCc3nc4ccccc4c(=O)[nH]3)n2C)cc1,-10.2% (inactive)
2,CCn1c(C)c(C)c2cc(C(=O)N3CCN(c4cccc(C)c4C)CC3)ccc21,-9.52% (inactive)
3,COc1ccc2[nH]c(=O)c(C3c4cc(OC)c(OC)cc4CCN3C(=O)c3ccco3)cc2c1 (stereo unspecified),-3.2% (inactive)
4,Cc1ccc(NC(=S)NCCN2CCOCC2)cc1,-3.76% (inactive)
5,O=[N+]([O-])c1cccc(Nc2c3ccccc3nc3ccccc23)c1,-12.3% (inactive)
6,Cc1onc(C(=O)Nc2ccc3c(c2)OCO3)c1[N+](=O)[O-],62.7% (active)
7,O=C(Nc1ccc(Cl)c(Cl)c1)c1ccccc1NC(=O)C1CC=CCC1C(=O)O (stereo unspecified),59.4% (active)
8,CC(=O)Oc1ccc(NC(=O)CCC2CCCCC2)c(C(=O)O)c1,9.77% (inactive)
9,Cc1ccc2nc(-c3ccc(Br)cc3)cn2c1,23.9% (active)
10,Cc1c(C)c(C)c(S(=O)(=O)NCCc2ccccn2)c(C)c1C,-12.6% (inactive)
11,COc1cc(CC(=O)Nc2nc(-c3ccc(F)c(F)c3)cs2)cc(OC)c1OC,-5.98% (inactive)
12,S=C(NCc1ccc2c(c1)OCO2)NCc1ccco1,53.2% (inactive)
13,CN(C)S(=O)(=O)c1cccc(NC(=S)NCc2ccc3c(c2)OCO3)c1,-10.4% (inactive)
14,O=C(NCc1ccco1)C1(c2ccc(Cl)cc2)CCCC1,-3.65% (inactive)
15,C/C(=N\NC(=S)Nc1ccc(C)cc1)c1cc2ccccc2o1,30.5% (inactive)
16,CC(C)(C)NC(=O)CN(Cc1cccs1)C(=O)CNS(=O)(=O)c1ccccc1,41.4% (inactive)
17,COc1cc2ccccc2cc1C(=O)Nc1ccc(N2CCOCC2)cc1,18.7% (inactive)
18,Cc1ccc(-c2cn3cc(C)ccc3n2)cc1,-49.3% (inactive)
19,CC1(c2ccc(Cl)cc2)NC(=O)N(CC(=O)c2ccc3c(c2)OCO3)C1=O (stereo unspecified),1.96% (inactive)
20,COc1ccc(/C=N/OCc2ccccc2C#N)c(OC)c1,70.8% (active)
21,CCc1ccc(NC(=O)CS(=O)CC(=O)N2CCN(c3ccccc3F)CC2)cc1 (stereo unspecified),9.39% (inactive)
22,N#Cc1c(-c2ccc(F)cc2)nc(-c2ccccc2)[nH]c1=O,-4.47% (inactive)
23,COC(=O)c1ccc(CNC(=O)C2CCC(=O)N(Cc3ccccn3)C2)cc1 (stereo unspecified),-9.5% (inactive)
24,O=C(CSc1nnnn1C1CCCC1)N1CCCCC1,110% (active)

row,Structure (SMILES),inhibition
1,COc1ccc(N=Nc2c(-c3ccc(OC)cc3)[nH]oc2=O)cc1,-1.4% (inactive)
2,COc1ccccc1N1CCN(C(=O)CSc2nnc(-c3ccoc3C)o2)CC1,31.6% (inactive)
3,COc1ccc(-c2cc(=O)oc3cc(OCC(=O)N[C@@H](Cc4c[nH]c5ccccc45)C(=O)O)ccc23)cc1,1.78% (inactive)
4,O=C(Cn1ccc2cc(S(=O)(=O)N3CCCC3)ccc21)NCc1ccccc1,-6.39% (inactive)
5,CS(=O)(=O)N1CCN(C(=O)Cc2ccccc2)CC1,8.45% (inactive)
6,Cc1ccnc(NC(=O)CCNS(=O)(=O)c2ccc(C)c(C)c2)c1,75.2% (active)
7,COc1ccc(NC(=O)C2CCN(S(=O)(=O)c3ccc4[nH]c(=O)oc4c3)CC2)c(OC)c1,-2.15% (inactive)
8,C#CC(C)(C)NC(=O)c1cnc(-c2ccccc2)nc1-c1ccccc1,-5.15% (inactive)
9,COc1cccc(NC(=O)c2ccc(S(=O)(=O)N(C)C)cc2)c1,70.6% (inactive)
10,CC(=O)c1ccccc1OCc1ccc(C(=O)c2ccccc2)cc1,10.9% (inactive)
11,COc1ccccc1C(=O)Oc1ccc(N2C(=O)CCC2=O)cc1,-6.4% (inactive)
12,Cc1nc2ccc(N3CCN(C)CC3)cc2nc1C,41.4% (active)
13,CCOC(=O)N1CCN(C(=O)C(C)NC(=O)c2ccco2)CC1 (stereo unspecified),-4.62% (inactive)
14,O=C(CSc1nnnn1-c1ccc2c(c1)CCC2)Nc1ccc2c(c1)OCCO2,33.4% (inactive)
15,COc1ccc2cc(C(=O)NCC3CCCO3)[nH]c2c1 (stereo unspecified),81.7% (active)
16,COC(=O)C1CCN(C(=O)c2ccc3oc(Cc4ccc(Cl)cc4)nc3c2)CC1,-23.6% (inactive)
17,Cn1c(=NC(=O)C2CC2)sc2cc(F)cc(F)c21,-1.62% (inactive)
18,Nc1nc(NCC2CCCO2)nc(Nc2ccccc2F)c1[N+](=O)[O-] (stereo unspecified),3.33% (inactive)
19,COc1ccc(N2CCN(CCNC(=O)Nc3cc(Cl)ccc3Cl)CC2)cc1,4.24% (inactive)
20,Cc1cnc(NC(=O)CSc2nnc(-c3ccccc3)n2Cc2ccccc2)s1,-7.47% (inactive)
21,Cc1cc2nc(-c3ccc(NC(=O)c4cccnc4)cc3)oc2cc1C,101% (active)
22,O=C(NNS(=O)(=O)c1ccc([N+](=O)[O-])cc1)C1CCCCC1,-11% (inactive)
23,CCOc1ccc(S(=O)(=O)N2CCN=C2Cc2ccccc2)cc1C,-2.53% (inactive)
24,COc1cccc(C(C(=O)NC2CCCC2)N(C(=O)c2ccco2)c2cccc(C(C)=O)c2)c1OC (stereo unspecified),-12.2% (inactive)
